We go through 29 molecules from PubChem BioAssay (NCATS).

Structures are written as SMILES. Inconclusive results are not listed. Calls of active or inactive are those of the source. Calls follow the shape of the full dose curve.

Chain of Thyroid hormone receptor beta (Homo sapiens) (P10828 whole entry, looked up): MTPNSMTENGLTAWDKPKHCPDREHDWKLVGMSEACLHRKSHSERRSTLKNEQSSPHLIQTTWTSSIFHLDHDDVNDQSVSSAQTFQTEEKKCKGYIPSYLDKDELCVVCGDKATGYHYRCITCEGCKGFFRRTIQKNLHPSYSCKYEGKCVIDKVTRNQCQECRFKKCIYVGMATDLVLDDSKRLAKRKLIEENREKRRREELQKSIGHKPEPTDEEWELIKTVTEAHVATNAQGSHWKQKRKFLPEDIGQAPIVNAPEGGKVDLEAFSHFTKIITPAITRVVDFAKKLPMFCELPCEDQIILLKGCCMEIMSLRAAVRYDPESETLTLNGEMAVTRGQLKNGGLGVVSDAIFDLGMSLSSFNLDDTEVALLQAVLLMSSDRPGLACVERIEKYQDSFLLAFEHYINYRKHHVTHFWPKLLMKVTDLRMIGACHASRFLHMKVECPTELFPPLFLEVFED

This assay has as its target Thyroid hormone receptor beta (Homo sapiens) (UniProt P10828). Nature of the assay: qHTS assay for small molecule agonists of thyroid hormone receptor beta signaling (AID 588545). The following applies: TR-UAS-bla GripTite HEK 293, beta-lactamase ratio, agonist mode, 18 h, percent of T3 response, DMSO as zero; series mostly up to 76.7 µM. An excerpt:
NIH Chemical Genomics Center [NCGC]
U.S. Environmental Protection Agency [EPA]
National Institutes of Environmental Health Sciences [NIEHS]
National Toxicology Program [NTP]
Thyroid hormone receptor (TR) belongs to nuclear hormone receptor superfamily. There are two subtypes for TR: TR-alpha and TR-beta. TR-beta plays a major role in regulating plasma cholesterol levels and it mediates the biological activities of thyroid hormone. Screening environmental chemicals on TR-beta signaling will provide important information for the mechanism of compound action.
NCGC Assay Protocol Summary
Using a beta-lactamase reporter-gene under control of the TR response element, a cell-based assay [GeneBLAzer TR-UAS-bla-GripTite assay developed by Invitrogen] was used to measure TR-beta signaling in agonist mode. TR-UAS-bla-GripTite HEK 293 cells were used with assay medium containing 2% charcoal/dextran FBS, 0.1 mM NEAA and 1 mM sodium pyruvate. The assay was performed in clear bottom black Greiner 1536-well plates. T3 was used as a positive control in the screen. Library compounds were measured for their ability to stimulate the reporter gene activity. Compounds were screened in a titration series in 1536-well format. The fluorescence intensity (405 nm excitation, 460/530 nm emission) was measured using an EnVision plate reader. Data was normalized relative to T3 control (10 nM, 100%), and DMSO only wells (basal, 0%). Concentration-response titration points for each compound were fitted to the Hill equation yielding concentrations of half-maximal stimulation (EC50) and maximal response (efficacy) values.
qHTS protocol for TR-beta beta-lactamase assay in agonist mode
[Step] [Parameter] [Value] [Description]
1. Reagent; 6 uL; 2500 cells/well
2. Incubation; 37 C for 4 hrs
- Dose response; start 3.8 uM, 1:3 dilutions, duplicates in first column
- Two columns of each 10 and 0.4 nM (finals) concentrations.
5. Incubation; 37 C for 18 hrs
6. Detection reagent; 1 uL of CCF4-dye
7. Incubation; RT for 2 hrs
8. Detection; Fluorescence; Envision plate reader
Background: Quantitative high-throughput screening tests each substance at several concentrations.
`Nc1ccc(S(=O)(=O)c2ccc(N)cc2)cc1`: the outcome was inactive. As for `O=C(c1ccccc1)C(O)c1ccccc1` (centres undefined), the entry is “inactive”. As for `CCCCOC(=O)c1ccc(N)cc1`, the entry is “inactive”; as for `Cc1cc(O)cc(C)c1Cl`, “inactive”; as for `O=C1C(c2[nH]c3ccccc3c2O)=Nc2ccccc21`, “inactive”.

For `Cc1c(C(=O)NCCO)[n+](=O)c2ccccc2n1[O-]`, the result was inactive. As for `O=C(O)CCCCC1CCSS1` (centres undefined), the entry is “inactive”. Regarding `Cc1cc(=O)[nH]c(=S)[nH]1`, the result was inactive. As for `CC(=O)Nc1ccccc1`, the entry is “inactive”; as for `C=CCNC(N)=S`, “inactive”. As for `O=C(OOC(=O)c1ccccc1)c1ccccc1`, the entry is “inactive”.

With `CCCCCCCC(=O)OCC(COC(=O)CCCCCCC)OC(=O)CCCCCCC`, the outcome was inactive. As for `CC(=O)Nc1ccc(C(=O)O)cc1`, the entry is “inactive”; as for `Cc1c(N(C)C)c(=O)n(-c2ccccc2)n1C`, “inactive”; as for `CCCCCCCCCCCCCCCCCCO`, “inactive”. As for `FC(F)(F)C(Cl)Br` (centres undefined), the entry is “inactive”; as for `Cc1cccc(Nc2ccccc2C(=O)O)c1C`, “inactive”; as for `CC(=O)NS(=O)(=O)c1ccc(N)cc1`, “inactive”. For the molecule `COC(=O)c1ccc(O)cc1`, the outcome was inactive. As for `CC1CC(OC(=O)c2ccccc2O)CC(C)(C)C1` (centres undefined), the entry is “inactive”; as for `OC[C@@H](O)[C@@H](O)[C@H](O)[C@H](O)CO`, “inactive”.

As to `COc1ccc(O)cc1`, the result was inactive. As for `CC(=O)Nc1cccc(O)c1`, the entry is “inactive”. As for `Cc1cc(C)nc(NS(=O)(=O)c2ccc(N)cc2)n1`, the entry is “inactive”. On to `CCCC(O)C(CC)CO` (centres undefined), for which the result was inactive. Take `Cc1ccc(C(C)C)c(O)c1`: the outcome was inactive. As for `CC(C)=CCC/C(C)=C/CO`, the entry is “inactive”; as for `CCCCCC(N)=O`, “inactive”; as for `CC(=O)OCC(COC(C)=O)OC(C)=O`, “inactive”.
